Bioassay records from PubChem BioAssay.
Only a selection was taken, and hits are over-represented in it overall.
CHX counter – Cycloheximide Counterscreen for Small Molecule Inhibitors of Shiga Toxin | cell reporter, cycloheximide protein synthesis inhibition counterscreen | max response, % | 300,000 tested, 12% active | AID 2314, 2010; in the data active = max response mostly above about 13%, no sharp cut-off; inactive = mostly below about 14%; note: read at 38.3 µM for the half of the compounds with a filed dose; 0% is about no effect
SARS PLP yeast – qHTS of Yeast-based Assay for SARS-CoV PLP. 330,000 tested, 0.19% active. S. cerevisiae expressing SARS-CoV PLpro, growth rescue. Potency, µM (series often up to 32.9 µM), for the others: at the highest dose activity, positive = growth rescue, most hits filed as activators; calls by dose curve; note: potency is the fitted concentration of half-maximal effect; 0% is about no effect; nearly all actives have a fitted effect of over 55% in size
AmpC inh detg – qHTS Inhibitors of AmpC Beta-Lactamase (assay with detergent); AID 485294, 2010; 370,000 tested, 0.041% active; Potency, µM (top dose mostly 114 µM), without a hit: at the highest dose activity change, negative = inhibition, actives largely listed as inhibitors; P00811; AmpC hydrolysis of nitrocefin, absorbance 480 nm, 0.01% Triton;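 note: potency is the fitted concentration of half-maximal effect; 0% = no-compound wells and -100% = no-enzyme wells; nearly all actives have a fitted effect of over 25% in size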
Target sequence (P00811 whole entry, looked up): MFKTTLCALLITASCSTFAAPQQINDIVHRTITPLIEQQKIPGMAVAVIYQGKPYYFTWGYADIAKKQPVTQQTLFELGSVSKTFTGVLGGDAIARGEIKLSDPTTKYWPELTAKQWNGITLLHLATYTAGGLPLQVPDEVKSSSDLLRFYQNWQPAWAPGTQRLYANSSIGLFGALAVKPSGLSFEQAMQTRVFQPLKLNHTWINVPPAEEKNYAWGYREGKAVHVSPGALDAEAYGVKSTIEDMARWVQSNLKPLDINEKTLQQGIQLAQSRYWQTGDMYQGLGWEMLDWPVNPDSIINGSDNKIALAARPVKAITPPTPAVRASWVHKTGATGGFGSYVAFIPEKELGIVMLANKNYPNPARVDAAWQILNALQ
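AmpC (5.3 nM in the dispensed reagent) in 20 mM phosphate pH 7.0 with 0.01% (detergent screen) or 0.0001% Triton X-100 was preincubated with compounds for 15 min at room temperature. Nitrocefin was then added from an 800 uM solution, and hydrolysis was followed at 480 nm.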
Shiga toxin inh – A qHTS for Small Molecule Inhibitors of Shiga Toxin; Vero cells, Shiga toxin protein synthesis inhibition reporter; inhibition, % at 38.7 µM; 290,000 tested, 9.2% active; AID 2315, 2010; in the data active = inhibition mostly above about 28%, no sharp cut-off; inactive = mostly below about 43%; note: 0% is about no effect
AmpC no deterg – qHTS Inhibitors of AmpC Beta-Lactamase (assay without detergent) | P00811 | AmpC nitrocefin hydrolysis, absorbance 480 nm, 0.0001% Triton | Potency, µM (top dose mostly 57.1 µM), inactives show at the top dose activity change, negative = inhibition, actives largely listed as inhibitors | 330,000 tested, 0.52% active;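 note: potency is the fitted concentration of half-maximal effect; plate controls were no compound for no effect and no enzyme for full effect; nearly all actives have a fitted effect of over 20% in size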
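20 mM phosphate pH 7.0 + 0.01% (detergent screen) or 0.0001% Triton X-100; 5.3 nM AmpC reagent; cpd preinc 15 min RT; nitrocefin (800 uM stock) to start; A480 q20 s × 4 min; Activity was normalised to no-enzyme and no-compound control wells.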
AMA1 RON2 block – qHTS for Inhibitors of AMA1-RON; Towards Development of Antimalarial Drug Lead: Primary Screen; AlphaScreen AMA1-biotinylated RON2 peptide binding; Potency, µM (top dose mostly 58.2 µM), inactives show top-dose activity change, negative = inhibition, usual class: inhibitors; 360,000 tested, 0.2% active;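 note: potency is the fitted concentration of half-maximal effect; 0% = vehicle wells and -100% = peptide control; nearly all actives have a fitted effect of over 45% in size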
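AMA1 (3D7) with his tag at 25 nM final met compounds first, then biotinylated RON2 peptide at 25 nM; detection used donor plus acceptor beads, 10 µg/mL apiece, read by AlphaScreen after 30 min at room temperature.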
* hit, by the source's call; ? = inconclusive; . = not tested or not shown; [ ] = dose if it differs, or a comment. Unless noted, calls come from the whole dose curve; as a rule, active = well fitted curve in the direction sought with a large enough effect; inconclusive = small, poorly fitted or top-dose-only effect, or another doubt; inactive = no such curve, though single readings can be large; an effect the other way counts as inactive or inconclusive.

SMILES	CHX counter	SARS PLP yeast	AmpC inh detg	Shiga toxin inh	AmpC no deterg	AMA1 RON2 block
CCCCn1c(O)c2n(c1=O)Cc1ccccc1N=C2c1ccc(C)cc1	.	.	.	.	.	10%
O=S(=O)(c1ccc2nc(Cc3cccc(C(F)(F)F)c3)[nH]c2c1)N1CCOCC1	1	7%	-6%	-23	-26%	0%
CCCOc1ccc2c(CC)cc(=O)oc2c1C	11*	-3%	-1%	31	-9%	2%
COc1cc(C(=O)Nc2ccccc2N2CCCCC2)cc(OC)c1OC	-8	0%	-11%	-2	85%	-10%
C/C(=N\NC(=S)NC(C)C)c1ccc(Cl)s1	16	?	?	24	-9%	27%
Cc1ccc(S(=O)(=O)/N=C2\C=C(Nc3ccc(O)cc3)C(=O)c3ccccc32)cc1	.	-1%	.	.	-13%	20µM*
COc1ccc(-c2cc(=Nc3cccc(C(=O)O)c3)c3cc(C)ccc3o2)cc1	59*	-3%	-4%	98*	-1%	-9%
COc1cc(NC(=O)COC(=O)CC2CC3CCC2C3)cc(OC)c1 (centres undefined)	.	-3%	.	.	-5%	7%
O=C(CNC(=O)Cc1ccccc1)NCC(=O)N1CCCCC1	1	29%	-7%	-30	-9%	-5%
CCCC(=O)Nc1ccc(C(=O)Nc2nnc(COC)s2)cc1	1	-16%	-4%	-13	-19%	-1%
CCOC(=O)C1CCCN(C(=O)CSCc2ccccc2)C1 (centres undefined)	44*	1%	-1%	52*	8%	14%
NC(=O)C(c1ccc(Br)cc1)c1ccc(C(=O)c2ccccc2)cc1 (centres undefined)	23*	-2%	0%	-7	-14%	-7%
Cc1c(Br)c([N+](=O)[O-])nn1CC(=O)Nc1nccs1	4	0%	5%	10	-16%	0%
Cc1ccc(-c2nc3ccccc3[nH]2)cc1NC(=O)c1ccc2c(c1)OCO2	14*	-3%	1%	91	-40%	-7%
COc1ccc2cc3cc(C(=O)N4CCN(c5cccc(C(F)(F)F)c5)CC4)sc3nc2c1	.	.	-2%	.	.	.
COc1cccc(C(c2c(O)cc(C)n(Cc3ccco3)c2=O)N2CCC(C)CC2)c1 (centres undefined)	.	.	3%	.	.	.
O=C(/C=C\c1ccc(-c2cccc([N+](=O)[O-])c2)o1)N1CCOCC1	37*	-3%	?	61*	40%	-22%
COc1ccc(NC(=S)Nc2cc(C)cc(C)n2)cc1OC	21*	14%	-1%	25	-15%	0%
Cc1cn(C2CCCCC2)c(=O)n(-c2ccccc2)c1=O	.	.	.	.	.	-4%
Cc1cccc(NC(=O)Nc2ccc(C)c(C)c2)n1	24*	2%	13%	54*	-19%	4%
COC(=O)c1ccc(NC(=S)Nc2ccc(O)cc2)cc1	5	0%	-4%	14	-14%	39%
Cc1ccc(C(=O)OCC(=O)NCc2cccs2)cc1C	14*	-1%	2%	11	-16%	-2%
COc1ccc2nc(Nc3sc4c(c3C(N)=O)CCCC4)sc2c1	42*	-66%	?	59*	-37%	20%
O=C(Nc1nc(-c2ccccn2)cs1)c1ccc(F)c(S(=O)(=O)N2CCOCC2)c1	.	1%	-26%	.	-3%	-58%
COC(=O)c1c(C)[nH]c(C(=O)/C=C/c2ccc(C)cc2)c1C	1	-1%	-6%	25	-17%	3%
SMILES	CHX counter	SARS PLP yeast	AmpC inh detg	Shiga toxin inh	AmpC no deterg	AMA1 RON2 block
Cc1ccc(Nc2nc3nonc3[nH]c2=O)cc1C	36*	-22%	-5%	108*	-50%	7%
CCN1CCN(C(=O)Cc2ccc(C)cc2)CC1	22*	-5%	1%	42	0%	8%
CN(C)P(=O)(NC(=O)c1cccn1C)N(C)C	-3	1%	-4%	1	-9%	-5%
c1ccc(-c2noc(-c3ccc4c(c3)OCO4)n2)cc1	64*	0%	0%	109*	-14%	22%
Cc1ccc(Nc2nc(-c3cccnc3)nc3ccccc23)cc1	1	5%	1%	11	-3%	1%
CNC(=S)N/N=C/c1c2ccccc2c(Cl)c2ccccc12	27*	-7%	0%	87*	-2%	60%
O=C(c1ccco1)N1CCN=C1SCc1ccc(F)cc1	-5	0%	?	-5	8.9µM*	25%
O=C1C=C(Nc2ccccc2)C(=O)c2ccccc21	48*	-19%	?	81*	-23%	?
NNC(=O)c1cncc(Br)c1	6	6%	2%	37	-14%	21%
CC(C)c1ccc2c(c1)C(N1CCNCC1)Cc1ccc(F)cc1S2 (centres undefined)	.	.	.	.	.	20%
Cc1ccc(C2CCN(C(=S)Nc3cccc(C)c3)C2)cc1 (centres undefined)	20*	-12%	8%	34*	-43%	20%
CCc1ccccc1NC(=O)c1cccc(Oc2ccc([N+](=O)[O-])cc2Cl)c1	-1	-9%	-1%	-9	-38%	-17%
CNC(=O)NC(=O)COc1ccc2oc3c(c2c1)CCCC3	22*	-8%	?	58*	-16%	-4%
Cc1c(NC(=O)Cc2noc3ccccc23)cccc1[N+](=O)[O-]	9	-2%	3%	15	-21%	25%
CCOC(=O)c1c(C)[nH]c(C(=O)Cn2c(=O)oc3ccccc32)c1C	30*	-10%	-15%	16	-24%	-1%
COc1cc(/C=N/Nc2nc(=O)[nH]nc2C)cc(OC)c1O	27*	0%	2%	94*	-23%	73%
O=C1c2ccccc2-c2cccc3cccc1c23	.	.	.	.	.	1%
CCOC(=S)SCC(=O)Nc1ncc(C)s1	39*	2%	-7%	68*	-19%	6%
O=C1/C(=C\c2ccc(-c3ccccc3[N+](=O)[O-])o2)C(c2ccccc2)=NN1c1ccccc1	2	-7%	3%	0	-34%	?
CCOc1ccc(CN2CCN(Cc3ccsc3)C(CCO)C2)cc1CO (centres undefined)	-4	0%	0%	-14	-11%	-29%
Cc1cc(C)cc(NC(=O)COC(=O)CCc2ccc(S(=O)(=O)N3CCOCC3)cc2)c1	-1	-1%	?	-7	-18%[11.4 µM]	4%
Cc1ccc(N(CC(=O)N/N=C/c2cccc(Br)c2)S(C)(=O)=O)cc1	-5	-7%	-12%	-4	14µM*	7%[11.6 µM]
O=C(Nc1ccc(S(=O)(=O)NC2CCCC2)cc1)c1cnccn1	3	14%	?	6	16%	3%
